# Test results published in ChEMBL document CHEMBL3433997, “St. Jude Leishmania screening dataset” (2016).
# Biological target: Hexose transporter 1 (Plasmodium falciparum) (UniProt O97467)
# Assay: ST_JUDE_LEISH: Cytotoxicity at 2uM final concentration against transgenic Leishmania Mexicana promastigotes LmPfHT that are glucose transport deficient and complemented with the Plasmodium falciparum hexose transporter. Activity is measured by DNA content using SYBR green in vitro
# Assay type: functional
row,SMILES,inhibition [%]
1,COc1cccc2c(Nc3ccccc3C)nc(Nc3ccccc3C)nc12,16.8
2,COc1ccc(CNCc2ccccc2)cc1-c1ccc(S(=O)(=O)NCCN2CCCC2)s1,2.19
3,C=CCc1cc(C2CCN(CCCCNC(=O)c3ccc(-c4ccc(C#N)cc4)cc3)CC2)c(OCC(N)=O)c2c1CCCC2,2.67
4,CC(C)Oc1ccc2c(c1)OC(c1ccccc1)(C(F)(F)F)NC2=O (stereo not given),12.2
5,CN(C)CCOc1ccc(N2CCN(CCCCNC(=O)c3ccc(/C=C/c4cc(Cl)cc(Cl)c4)cc3)CC2)cc1,0.08
6,Cc1ccc(NCc2cccc(F)c2)cc1S(=O)(=O)N[C@@H]1CCN(C#N)C1,3.53
7,CN1CCN(CCNc2c3ccccc3nc3ccc4ccccc4c23)CC1,17
8,Cc1nc2nc(N)nc(N)c2c(C)c1Cc1ccc(Cl)cc1,43.3
9,Cc1n[nH]c2ccc(-c3cc(OC[C@@H](N)Cc4ccccc4)cnc3-c3ccc(OCc4cccc(F)c4)cc3)cc12,0.68
10,CN=C(N)c1ccc(NC(=O)C=Cc2ccc(C(=O)Nc3ccc(C(N)=NC)cc3)cc2)cc1,15.9
11,CCOC(=O)NCCSC(C)(C)[C@H](NC(=O)[C@H](Cc1cc2ccccc2s1)[C@H](CC)N(O)C=O)C(=O)Nc1nccs1,0.28
12,CCCCNc1nccc2ccc(-c3ccncc3)cc12,4.02
13,COc1ccccc1-n1c(-c2ccc3ccccc3c2)csc1=NC(=O)c1ccccc1,-0.46
14,N#Cc1ccc2c(c1)CCN(CCC1CCC(NC(=O)/C=C/c3ccc4[nH]ccc4c3)CC1)CC2 (stereo not given),0.57
15,Cc1cccc2nc(-c3cccc(-c4ccc(CNCCNC(=O)c5ccnn5C)cc4)c3)[nH]c12,0.67
16,Cc1cccc(NC(=O)NC2CCN(CCCCCNC(=O)/C=C/c3ccc(Cl)c(Cl)c3)CC2)c1,3.83
17,COc1ccc(-c2cccc(NC(=O)c3ccc(C#N)cc3)c2)cc1CN1CCN(C)CC1,14.8
18,CCN(CC)CCN(Cc1ccc(-c2ccc(C(F)(F)F)cc2)cc1)C(=O)Cn1c(SCc2ccc(F)cc2)nc(=O)c2ccccc21,1.11
19,O=C(/C=C/c1ccc(Cl)cc1)NCCCCCN1CCCN(C(=O)Nc2ccc(F)c(Cl)c2)CC1,3.92
20,COc1ccc(CC2(c3ccc(F)cc3)N=C(N)N(CCCc3ccc(F)c(F)c3)C2=O)cc1 (stereo not given),5.53

row,SMILES,inhibition [%]
1,CCC(C)NS(=O)(=O)c1ccc2nc(Nc3ccc(C)cc3)n([C@H](C)C(C)(C)C)c2c1 (stereo not given in full),0.25
2,C[C@H](NC(=O)[C@H](Cc1ccccc1)NC(=O)OC(C)(C)C)C(=O)N[C@@H](CC1CCCCC1)C(O)CN (stereo not given in full),0.84
3,CC(C)[C@H](NC(=O)c1ccc(O)c(-c2cccc(C(F)(F)F)c2)c1)C(=O)NC1CCCc2ccccc21 (stereo not given in full),2.89
4,COc1c(I)cc(Cc2cnc(N)nc2N)cc1I,4.23
5,Cc1cc(N[C@@H](CC(C)C)C(=O)NCc2cccc(F)c2)nc(NCCc2ccccc2)n1,4.78
6,Cc1cccc2nc(-c3ccc(-c4cccc(CNCc5cnn(-c6ccccc6)n5)c4)s3)[nH]c12,2.05
7,O=C(Nc1ccc(Cl)cc1)N[C@H]1CCN(CCCCCNC(=O)C2CC2c2ccc(Cl)c(Cl)c2)C1 (stereo not given in full),6.32
8,CC(C)NCc1ccc(-c2ccc(-c3nc4cc(C(F)(F)F)ccc4[nH]3)s2)cc1,17.8
9,O=C(Nc1cccc(-c2nn3ccccc3c2-c2ccnc(Nc3ccccc3)n2)c1)c1cc(F)ccc1F,2.05
10,CC(C)CNCc1ccc(-c2cccc(CN(CCCN3CCN(C)CC3)C(=O)/C=C/c3ccccc3)c2)cc1,5.21
11,Cc1nc(N)nc(N)c1Oc1cccc(Cl)c1,0.81
12,COc1ccc(C2CC(=O)C3=C(C2)NC(C)=C(C(=O)OC(C)C)C3c2ccc(O)cc2)cc1OC (stereo not given),8.07
13,O=S(=O)(c1cccc(Br)c1)N1CCCCC(c2ccc(C(F)(F)F)cc2)=N1,3.68
14,Fc1ccc(CNc2ccc3ncc(-c4cccnc4)n3n2)cc1,2.21
15,CC1c2cccc(O)c2CCN1CCc1ccc(Cl)c(Cl)c1 (stereo not given),7.34
16,O=C(NCC1CCN(C/C=C/c2ccccc2)CC1)Nc1ccc(Oc2ccccc2)cc1,8.3
17,Cc1nc2nc(N)nc(N)c2c(C)c1Cc1ccc([N+](=O)[O-])cc1,3.25
18,COc1cc(C)nc2ccc(NC(=O)Nc3ccc4nc(C)cc(OC)c4c3)cc12,6.65
19,COc1ccc2cc(C(c3nnnn3CC3CCCO3)N3CCc4ccccc43)c(=O)[nH]c2c1 (stereo not given),3.26
20,CC(O)C1CCCCN1C(=O)c1ccc(-c2ccc(-c3nc4cc(F)ccc4[nH]3)cc2)cc1 (stereo not given),3.23
